Compounds without any hit were thinned out: in the full panel of roughly 83,000, 20% have a hit.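 The endpoint reported here, percent growth, reads 100 for growth as untreated, 0 for no net growth and -100 for all cells dead.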 Calls of active or inactive are those of the source. The calls were made as follows: active = growth percent below 10; inactive = the rest.
Key:
Assay in all cases: NCI-60 one-dose screen, 48 h (100 = growth as untreated, 0 = no growth, -100 = all killed)
HT29 colon = details: 10 µM unless noted
SNB-75 CNS = details: 10 µM unless noted
SNB-19 CNS = details: 10 µM unless noted
U251 CNS = details: 10 µM unless noted
PC-3 prostate = details: 10 µM unless noted
SK-MEL-5 melanoma = details: 10 µM unless noted
UACC-62 melanoma = details: 10 µM unless noted
LOX IMVI melanoma = details: 10 µM unless noted
SK-MEL-28 melanoma = details: 10 µM
SK-MEL-2 melanoma = details: 10 µM unless noted

Measured: growth

Cc1nc2ccccc2c(/C=C/c2ccccc2)c1C(=O)/C=C/c1ccc(Cl)cc1
inactive: SNB-75 CNS 57.8% | SNB-19 CNS 13.6% | PC-3 prostate 33.9% | SK-MEL-5 melanoma 32.4% | UACC-62 melanoma 34.9% | SK-MEL-28 melanoma 19.2% | SK-MEL-2 melanoma 14.7%
active: HT29 colon -8.66% | U251 CNS -33.2% | LOX IMVI melanoma -90.3%

Fc1ccc(Oc2ccc(Nc3ncnc4onc(-c5ccccc5)c34)cc2)cc1
inactive: HT29 colon 109% | SNB-75 CNS 86.4% | SNB-19 CNS 94% | U251 CNS 91.4% | PC-3 prostate 101% | SK-MEL-5 melanoma 100% | UACC-62 melanoma 92.1% | LOX IMVI melanoma 95.8% | SK-MEL-28 melanoma 110% | SK-MEL-2 melanoma 112%

CCCCN1CCN(c2ccc3nc(-c4ccc5nc(-c6ccc(C(F)(F)F)cc6)[nH]c5c4)[nH]c3c2)CC1
inactive: SK-MEL-5 melanoma 10.8%
active: HT29 colon -49.5% | SNB-75 CNS -93.6% | SNB-19 CNS -91.4% | U251 CNS -86.6% | PC-3 prostate -77% | UACC-62 melanoma -31.6% | LOX IMVI melanoma -89.5% | SK-MEL-28 melanoma -88.3% | SK-MEL-2 melanoma -47.5%

CC1(C)CC2(C)OC2C2(C1)N=NC(=Nc1ccccc1)O2 (stereo not given)
inactive: HT29 colon 25.1% | SNB-75 CNS 84.8% | SNB-19 CNS 86% | U251 CNS 84.4% | PC-3 prostate 62.5% | SK-MEL-5 melanoma 61.5% | UACC-62 melanoma 73.1% | SK-MEL-28 melanoma 70.3% | SK-MEL-2 melanoma 76.6%
active: LOX IMVI melanoma -51.9%

COc1ccc(CCN2CCC(CN(C)Cc3cnn(-c4ccccc4)c3)CC2)cc1
active: U251 CNS 9.09% | UACC-62 melanoma -14.2% | LOX IMVI melanoma 2.01%
inactive: HT29 colon 33.5% | SNB-75 CNS 59.9% | SNB-19 CNS 29.4% | PC-3 prostate 34% | SK-MEL-5 melanoma 18.9% | SK-MEL-28 melanoma 33.4% | SK-MEL-2 melanoma 37.3%

CN(CCc1ccccc1)C(=S)N(C(=O)c1ccc([N+](=O)[O-])cc1)c1ccc(Cl)cc1
inactive: HT29 colon 92.7% | SNB-75 CNS 97.2% | SNB-19 CNS 101% | U251 CNS 90.4% | PC-3 prostate 77.5% | SK-MEL-5 melanoma 98.3% | UACC-62 melanoma 92% | LOX IMVI melanoma 61.3% | SK-MEL-28 melanoma 95.2% | SK-MEL-2 melanoma 87.9%

O=C(Nc1ccc(Cl)cc1)c1cc2ccccc2cc1OP(=O)(O)O
active: SK-MEL-5 melanoma 3.56% | SK-MEL-2 melanoma 7.63%
inactive: HT29 colon 103% | SNB-75 CNS 24.2% | SNB-19 CNS 21.6% | U251 CNS 18.8% | PC-3 prostate 24.6% | UACC-62 melanoma 35.4% | LOX IMVI melanoma 22.9% | SK-MEL-28 melanoma 35.9%

CCOC(=O)C1(Cc2ccccc2)CCN(Cc2cccc(OC)c2O)CC1
active: U251 CNS 3.94% | SK-MEL-5 melanoma -33.4% | UACC-62 melanoma -7.92% | LOX IMVI melanoma 5.51% | SK-MEL-2 melanoma 9.33%
inactive: HT29 colon 22.2% | SNB-75 CNS 37.7% | SNB-19 CNS 14.9% | PC-3 prostate 25% | SK-MEL-28 melanoma 38%

O=Cc1cc2ccccc2nc1Nc1nccs1
inactive: HT29 colon 33.9% | SNB-75 CNS 79.4% | SNB-19 CNS 71.6% | U251 CNS 70.4% | PC-3 prostate 49.5% | SK-MEL-5 melanoma 82.2% | UACC-62 melanoma 84.5% | LOX IMVI melanoma 31.7% | SK-MEL-28 melanoma 104% | SK-MEL-2 melanoma 105%

O=C(/C=C/c1ccc(Cl)cc1)c1ccc(Nc2nc(NCCO)nc(N3CCOCC3)n2)cc1
inactive: HT29 colon 42.2% | SNB-75 CNS 64.6% | SNB-19 CNS 91.9% | U251 CNS 46.1% | PC-3 prostate 77.1% | SK-MEL-5 melanoma 79.4% | UACC-62 melanoma 69% | LOX IMVI melanoma 68% | SK-MEL-28 melanoma 94.7% | SK-MEL-2 melanoma 109%

Oc1c(CN2CCN(c3ccccc3F)CC2)cc(Br)c2cccnc12
active: HT29 colon -63.1% | SNB-75 CNS -92.2% | SNB-19 CNS -16.6% | U251 CNS -83.5% | PC-3 prostate 5.26% | SK-MEL-5 melanoma -10.3% | UACC-62 melanoma -42.5% | LOX IMVI melanoma -8.44% | SK-MEL-28 melanoma -78% | SK-MEL-2 melanoma -54.3%

COc1cc2nc(-c3cnc(N(C)C)nc3)nc(NC3CCN(Cc4ccccc4)CC3)c2cc1OC
active: HT29 colon -84.4% | SNB-75 CNS -96.7% | SNB-19 CNS -79.2% | U251 CNS -87.4% | PC-3 prostate -83.2% | UACC-62 melanoma -94.5% | LOX IMVI melanoma -91.9% | SK-MEL-28 melanoma -78.7%
inactive: SK-MEL-5 melanoma 10.6% | SK-MEL-2 melanoma 89.5%

CC[C@]1(O)C[C@@H]2CN(CCc3c([nH]c4ccccc34)[C@@](C(=O)OC)(c3cc4c(cc3OC)N(C)[C@H]3[C@@](O)(C(=O)OC)[C@H](OC(C)=O)[C@]5(CC)C=CCN6CC[C@]43[C@@H]65)C2)C1
inactive: SNB-19 CNS 29.8% | U251 CNS 16.6% | PC-3 prostate 20% | UACC-62 melanoma 34.4% | LOX IMVI melanoma 15.3% | SK-MEL-28 melanoma 66% | SK-MEL-2 melanoma 39.8%
active: HT29 colon 8.06% | SNB-75 CNS 3.82% | SK-MEL-5 melanoma -54.6%

O=C(Nc1ccc(N2CCNCC2)cc1)c1[nH]ncc1Nc1cc(C2CC2)ncn1
inactive: HT29 colon 49.2% | SNB-75 CNS 31.5% | SNB-19 CNS 65.4% | U251 CNS 68.6% | PC-3 prostate 30.2% | SK-MEL-5 melanoma 52.3% | UACC-62 melanoma 50% | LOX IMVI melanoma 36.1% | SK-MEL-28 melanoma 79.5% | SK-MEL-2 melanoma 64.5%

O=C(NC1CCN(Cc2ccccc2)CC1)c1cc2nc(-c3ccc(Cl)s3)cc(C(F)(F)F)n2n1
active: HT29 colon -84.3% | U251 CNS -86.9% | SK-MEL-28 melanoma -97.4% | SK-MEL-2 melanoma -62.8%
inactive: SNB-75 CNS 35.6% | SNB-19 CNS 101% | PC-3 prostate 72.2% | SK-MEL-5 melanoma 89.1% | UACC-62 melanoma 97.3% | LOX IMVI melanoma 45.2%

COc1ccc(C2=Nn3c(NN)nnc3SC2)cc1
inactive: HT29 colon 83.8% | SNB-75 CNS 92.4% | SNB-19 CNS 104% | U251 CNS 99.7% | PC-3 prostate 87.6% | SK-MEL-5 melanoma 91.5% | UACC-62 melanoma 104% | LOX IMVI melanoma 99.9% | SK-MEL-28 melanoma 110% | SK-MEL-2 melanoma 94.4%

Nc1ccc(-c2ccc(-c3ccccc3N)c3[nH]c4ccccc4c23)cc1
inactive: HT29 colon 13.9% | SNB-75 CNS 28.4% | SNB-19 CNS 39% | U251 CNS 35.4% | PC-3 prostate 24.9% | UACC-62 melanoma 25.4% | LOX IMVI melanoma 27.7% | SK-MEL-28 melanoma 51% | SK-MEL-2 melanoma 19.5%
active: SK-MEL-5 melanoma 6.03%

COc1cc(CNC(=O)Cc2ccccc2)ccc1OCc1cn(-c2ccc(F)cc2)nn1
inactive: HT29 colon 111% | SNB-75 CNS 91.7% | SNB-19 CNS 103% | U251 CNS 97.3% | PC-3 prostate 98.5% | SK-MEL-5 melanoma 89.1% | UACC-62 melanoma 85.3% | LOX IMVI melanoma 99.6% | SK-MEL-28 melanoma 103% | SK-MEL-2 melanoma 101%

COc1cc2nc(NC3CCCC3)nc(NC3CCN(C(C)C)CC3)c2cc1OC
inactive: HT29 colon 17.3% | SNB-75 CNS 61.2% | SNB-19 CNS 88% | U251 CNS 45% | PC-3 prostate 71.1% | SK-MEL-5 melanoma 67.6% | UACC-62 melanoma 94.6% | LOX IMVI melanoma 84.4% | SK-MEL-28 melanoma 87.1% | SK-MEL-2 melanoma 101%

Nc1nonc1-n1nncc1-c1cccnc1
inactive: HT29 colon 107% | SNB-75 CNS 81.2% | SNB-19 CNS 129% | U251 CNS 101% | PC-3 prostate 105% | SK-MEL-5 melanoma 106% | UACC-62 melanoma 112% | LOX IMVI melanoma 98.3% | SK-MEL-28 melanoma 105% | SK-MEL-2 melanoma 111%

NS(=O)(=O)c1ccc(CCN=C=S)cc1
active: LOX IMVI melanoma -27.9%
inactive: HT29 colon 14.7% | SNB-75 CNS 29.1% | SNB-19 CNS 73.5% | U251 CNS 27.6% | PC-3 prostate 47% | SK-MEL-5 melanoma 74.7% | UACC-62 melanoma 68.5% | SK-MEL-28 melanoma 55% | SK-MEL-2 melanoma 63%

COc1cc(/C=C2\CCC/C(=C\c3cc(CN4CCOCC4)c(O)c(OC)c3)C2=O)cc(CN2CCOCC2)c1O
active: HT29 colon 3.44% | SNB-75 CNS 4.53%
inactive: SNB-19 CNS 52.8% | U251 CNS 22% | PC-3 prostate 39.9% | SK-MEL-5 melanoma 52.3% | UACC-62 melanoma 40% | LOX IMVI melanoma 13.3% | SK-MEL-28 melanoma 58.7% | SK-MEL-2 melanoma 62.7%

CN(C)CCCNCc1ccc(-c2ccc(F)c(Cl)c2)o1
inactive: SNB-75 CNS 40.5% | SNB-19 CNS 73.6% | PC-3 prostate 38.7% | UACC-62 melanoma 20.1%
active: HT29 colon -30.6% | U251 CNS -29.8% | SK-MEL-5 melanoma 6.38% | LOX IMVI melanoma -90.1% | SK-MEL-28 melanoma -86.9% | SK-MEL-2 melanoma -14.8%

COC(=O)C1(C)CCC[C@]2(C)[C@H]3C[C@H]4C(C(C)C)=C[C@]3(CC[C@@H]12)[C@H]1[C@@H]4[C@@H](OCC#CCN2CCOCC2)CC[C@@H]1OCC#CCN1CCOCC1 (stereo not given in full)
inactive: HT29 colon 77.6% | SNB-75 CNS 93.1% | SNB-19 CNS 79% | U251 CNS 70.9% | PC-3 prostate 53.9% | SK-MEL-5 melanoma 80.2% | UACC-62 melanoma 61% | LOX IMVI melanoma 89% | SK-MEL-28 melanoma 90.5% | SK-MEL-2 melanoma 89.3%

O=C(Nc1ccc(F)cc1F)c1cc(Cl)ccc1O
inactive: HT29 colon 31.4% | SNB-19 CNS 16.2% | LOX IMVI melanoma 14.5% | SK-MEL-28 melanoma 25.3%
active: SNB-75 CNS -8.57% | U251 CNS 3.34% | PC-3 prostate 6.06% | SK-MEL-5 melanoma -67.5% | UACC-62 melanoma 7.39% | SK-MEL-2 melanoma -25.6%

COc1ccc(OC)c(N(CCN2C(=O)c3ccccc3C2=O)C(=O)CCl)c1
inactive: HT29 colon 12.5% | SNB-75 CNS 87.4% | SNB-19 CNS 114% | U251 CNS 60.9% | PC-3 prostate 31.9% | SK-MEL-5 melanoma 94% | UACC-62 melanoma 70.5% | SK-MEL-28 melanoma 100% | SK-MEL-2 melanoma 72.3%
active: LOX IMVI melanoma -11.8%

Clc1ccc(Nc2nnc(-c3ccc4c(c3)OCO4)o2)cc1
inactive: HT29 colon 95% | SNB-75 CNS 121% | SNB-19 CNS 99% | U251 CNS 102% | PC-3 prostate 107% | SK-MEL-5 melanoma 104% | UACC-62 melanoma 88.9% | LOX IMVI melanoma 89.9% | SK-MEL-28 melanoma 114% | SK-MEL-2 melanoma 102%

Source: PubChem BioAssay (NCI)
